ALDH1A1 block: qHTS Assay for Inhibitors of Aldehyde Dehydrogenase 1 (ALDH1A1); Aldehyde dehydrogenase 1A1 (Homo sapiens), P00352; 220,000 tested, 7.3% active; Potency, µM (top dose mostly 75.3 µM), usual class: inhibitors; Purified ALDH1A1, NADH fluorescence, propionaldehyde substrate; active = well fitted inhibition curve with a large enough effect, not every such curve was filed as active; inconclusive = small, poorly fitted or top-dose-only effect, or another doubt; inactive = no such curve, though single readings can be large or run the other way
Target sequence (P00352 whole entry, looked up): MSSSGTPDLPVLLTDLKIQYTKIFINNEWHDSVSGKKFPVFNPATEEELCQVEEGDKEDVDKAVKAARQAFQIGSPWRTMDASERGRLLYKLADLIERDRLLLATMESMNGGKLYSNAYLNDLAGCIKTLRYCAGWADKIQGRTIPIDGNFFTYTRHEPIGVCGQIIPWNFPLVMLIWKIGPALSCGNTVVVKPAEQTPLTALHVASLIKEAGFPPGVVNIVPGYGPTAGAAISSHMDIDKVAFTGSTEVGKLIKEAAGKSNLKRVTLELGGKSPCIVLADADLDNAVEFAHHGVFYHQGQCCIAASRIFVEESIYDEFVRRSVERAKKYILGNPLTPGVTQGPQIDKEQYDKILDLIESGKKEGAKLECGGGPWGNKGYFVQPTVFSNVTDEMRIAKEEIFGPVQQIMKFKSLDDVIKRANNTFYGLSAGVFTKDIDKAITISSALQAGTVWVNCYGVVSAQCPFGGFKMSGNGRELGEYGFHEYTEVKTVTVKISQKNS
IMPase Li cell: qHTS Assay for Identifying the Cell-Membrane Permeable IMPase Inhibitors: Potentiation with Lithium; CHO-M1 cells, IP1 TR-FRET (IP-One), carbachol + lithium; Potency, µM (top dose mostly 59.4 µM), usual class: inhibitors; 210,000 tested, 0.35% active; AID 1457, 2008;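 note: IP1 builds up when IMPase is blocked and the TR-FRET signal falls; nearly all actives have a fitted effect of over 50% in size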
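Steps: plate 2000 CHO-M1 cells per well and culture 16–30 h; add compound and lithium; incubate 30 min, 37C; add d2-IP1 tracer and Eu cryptate anti-IP1 antibody in lysis buffer; read after 10 min at room temperature.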
HPGD block: qHTS Assay for Inhibitors of HPGD (15-Hydroxyprostaglandin Dehydrogenase); purified HPGD, NADH fluorescence kinetic, PGE2 substrate; Potency, µM, most hits filed as inhibitors; 150,000 tested, 4.3% active; AID 894, 2007; active = well fitted inhibition curve with a large enough effect, not every such curve was filed as active; inconclusive = small, poorly fitted or top-dose-only effect, or another doubt; inactive = no such curve, though single readings can be large or run the other way
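20 nM HPGD preincubated 15 min at room temperature with compound in 50 mM Tris-HCl pH 8, 0.01% Tween 20. Started with 1 mM NAD+ and 30 uM prostaglandin E2; NADH fluorescence (360/450 nm) read 5 times over 30-s intervals, last minus first.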
HttQ103 aggreg: qHTS Multiplex Assay to Identify Dual Action Probes in a Cell Model of Huntington: Aggregate Formation (GFP) | PC12 HttQ103-GFP aggregates, Acumen cytometry, 40 h | Potency, µM (series often up to 46.1 µM), hits mostly inhibitors | 220,000 tested, 1.1% active; note: nearly all actives have a fitted effect of over 60% in size
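PC12 cells with ecdysone-inducible HTT exon1 Q103-GFP, induced by 100 nM tebufenozide, given compounds in a concentration series. GFP aggregates (1–25 um, 6 SD above background) counted in lysates by laser-scanning cytometry, 488 nm excitation.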
HTT ATP protect: qHTS Multiplex Assay to Identify Dual Action Probes in a Cell Model of Huntington: Cytoprotection (ATP); Potency, µM (titrated, usually from 56.4 µM), actives largely listed as activators; 230,000 tested, 0.14% active; PC12 HTT-Q103 induced, cytoprotection, ATP luminescence, 40 h; note: nearly all actives have a fitted effect of over 45% in size
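Readout: ATPlite luminescence (ATP level). Model: stable PC12, inducible Htt exon1 Q103-GFP. Inducer: tebufenozide, 100 nM final. Compounds: dose series. No G418 in medium.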
IMPase inh: qHTS Assay for Identifying the Cell-Membrane Permeable IMPase Inhibitors. Inositol monophosphatase 1 (Rattus norvegicus), P97697. CHO-M1 cells, IP1 accumulation, HTRF TR-FRET ratio. inhibition (IP1 accumulation), % at 46.1 µM. 120,000 tested, under 10 active. AID 901, 2007; active = well fitted curve in the direction sought with a large enough effect in the signal ratio, not every such curve was filed as active; inconclusive = small, poorly fitted or top-dose-only effect, or a change in a side signal; inactive = no such curve, though single readings can be large or run the other way; the % refers to the signal ratio;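 note: cells stimulated with carbachol in lithium chloride buffer; higher means more IMPase inhibition seen as more IP1 and lower FRET ratio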
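Carbachol-driven Gq signalling in CHO-M1 cells (2000/well) generates IP1. Compounds that block IMPase raise IP1 and so reduce the FRET signal from Eu-anti-IP1 and d2-IP1 after a 10 min room-temperature lysis.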
Each line names hits and unclear results; the compound was inactive in the other large screens. Only some compounds are listed: those with a hit (about 9.4% of all), similar ones and a draw of the others. Unless noted, calls come from the whole dose curve; as a rule, active = well fitted curve in the direction sought with a large enough effect; inconclusive = small, poorly fitted or top-dose-only effect, or another doubt; inactive = no such curve, though single readings can be large; an effect the other way counts as inactive or inconclusive.

O=C(NNc1nc2ccc(Cl)cc2s1)c1cc(-c2cccs2)nc2ccccc12	HttQ103 aggreg 14µM (no result: HTT ATP protect, IMPase inh)
Cc1cc(C)nc(NS(=O)(=O)c2ccc(Br)s2)c1	ALDH1A1 block 25µM, HPGD block inconclusive, HttQ103 aggreg inconclusive
COC(=O)CSC1=C(C#N)C(c2ccc(C(C)C)cc2)CC(=O)N1 (centres undefined)	ALDH1A1 block inconclusive
O=C(c1cc(-c2cccc(O)c2)on1)N1CCOCC1	ALDH1A1 block inconclusive
COc1ccccc1Oc1c(C)oc2c(CN(C)C)c(O)ccc2c1=O	ALDH1A1 block inconclusive, HPGD block inconclusive, IMPase inh inconclusive
Cc1ccc(N2CCN(C(=O)c3ccc(Nc4nc5ccccc5n5nnnc45)cc3)CC2)c(C)c1	none (no result: ALDH1A1 block, IMPase Li cell, HPGD block, HttQ103 aggreg, HTT ATP protect)
COc1ccc(CNC(=O)c2ccc(C)o2)cc1	HPGD block 3.5µM
CCOc1ccc(/C=C2/C(=N)N3OC(C)=CC3=NC2=O)cc1OC	ALDH1A1 block inconclusive, IMPase Li cell inconclusive (no result: HPGD block, IMPase inh)
Cc1ccc(NC(=O)c2sc3nc4c(c(-c5ccco5)c3c2N)CCC4)cc1	ALDH1A1 block 4.5µM, IMPase Li cell inconclusive
CCOC(=O)c1c(-c2ccco2)csc1N	ALDH1A1 block 20µM
COC(=O)c1ccc(N2C(=O)CC(SCC(=O)Nc3ccc(OC)cc3)C2=O)cc1 (centres undefined)	none (no result: ALDH1A1 block, IMPase Li cell, HPGD block, IMPase inh)
CCOC(=O)c1c(C)c(C(=O)N2CCc3ccccc3C2)c(C)n1CC	ALDH1A1 block inconclusive, HPGD block 4.5µM
COc1ccc(C(c2nnnn2Cc2ccccc2)N2CCN(c3ccccc3)CC2)cc1 (centres undefined)	none
COc1ccc(Oc2ncc3nc(-c4cccs4)c(=O)n(-c4ccccc4)c3n2)cc1	none (no result: HttQ103 aggreg, IMPase inh)
CCN(CC)S(=O)(=O)c1cccc(-c2nnc(SCC#N)n2Cc2ccccc2)c1	ALDH1A1 block 10µM
O=C(c1cccc(F)c1)N1CCC2(CC1)CCN(C(c1ccccc1)c1ccccc1)CC2	none (no result: HttQ103 aggreg, IMPase inh)
CCN(CC)c1ccc(NC(=S)NC(=O)c2ccco2)cc1	ALDH1A1 block 25µM (no result: HPGD block, IMPase inh)
CC(C)Cn1c(N)c(C(=O)COC(=O)c2cnc(Cl)c(Cl)c2)c(=O)n(C)c1=O	ALDH1A1 block 0.45µM (no result: HPGD block, IMPase inh)
[O-]/[N+](=C\c1cccc(Br)c1)c1ccccc1	ALDH1A1 block 0.32µM (no result: HPGD block, IMPase inh)
CN(Cc1ccco1)c1nc(-c2cccc(C#N)c2)nc2ccccc12	ALDH1A1 block inconclusive, HPGD block inconclusive (no result: HttQ103 aggreg, IMPase inh)
Nc1ccccc1[N+](=O)[O-]	none (no result: HttQ103 aggreg, IMPase inh)
CC(=O)NCCc1ccc(O)c(O)c1	ALDH1A1 block 28µM, HPGD block inconclusive (no result: HttQ103 aggreg)
COc1ccc(-n2nnc3c(=O)n(Cc4cc(C)ccc4C)cnc32)cc1	none
CC(C)Cn1c(N)c(C(=O)COC(=O)c2ccc([N+](=O)[O-])o2)c(=O)n(C)c1=O	ALDH1A1 block 18µM (no result: HPGD block, IMPase inh)
CC(/C=C/C=C(C)/C=C/C(=O)O)=C\C=C\C=C(C)\C=C\C=C(C)\C=C\C(=O)O	ALDH1A1 block 32µM (no result: HttQ103 aggreg, IMPase inh)
O=C1c2ccccc2-c2ccc(C(=O)N3CCOCC3)cc21	HPGD block 11µM
O=C(Sc1nnnn1C1CCCCC1)c1cccs1	ALDH1A1 block 10µM, HPGD block 25µM
CC(C)Cc1nc2oc3c(Cl)ncnc3c2c2c1CCCC2	none (no result: ALDH1A1 block, IMPase Li cell, HPGD block, IMPase inh)
CN(C)c1nc(N(C)C)nc(N(C#N)CN2C(=O)c3ccccc3S2(=O)=O)n1	ALDH1A1 block 20µM (no result: HPGD block, IMPase inh)
O=S(=O)(Nc1ccc2c(c1)OCO2)c1cccs1	none
NC(=O)[C@@H]1CCCN1Cc1ccc2c(c1)OCO2	none (no result: HttQ103 aggreg, IMPase inh)
COC(=O)CCC(=O)Nc1sc(C)c(C)c1C(N)=O	ALDH1A1 block 12.6µM, HPGD block 14.1µM
c1ccc2c(c1)c1ccccc1n2Cn1c2ccccc2c2ccccc21	none (no result: HttQ103 aggreg, IMPase inh)
CCN(CC)S(=O)(=O)c1cccc(-c2nnc(SC(C)C#N)n2Cc2ccccc2)c1 (centres undefined)	ALDH1A1 block 7.9µM
CCOC(=O)c1c(NC(=O)CSc2nc3cccnc3n2C)sc(C(C)=O)c1C	none
CC(=O)Nc1ccc(C(=O)CCl)cc1	ALDH1A1 block 0.045µM (no result: HttQ103 aggreg, IMPase inh)
COc1ccc(OC)c(-n2nnnc2SCC(=O)Nc2ccc(C(=O)N3CCCCC3)cc2)c1	ALDH1A1 block 1.4µM, HPGD block 0.35µM
CCOC(=O)c1cc(C)[nH]c(=S)c1C#N	ALDH1A1 block 20µM
Cc1ccc(C)c2nc(SCC(=O)NCc3cccs3)c(C#N)cc12	ALDH1A1 block inconclusive, IMPase Li cell 5µM, HPGD block inconclusive

Bioassay records deposited in PubChem BioAssay by National Center for Advancing Translational Sciences (NCATS).
